This passage reports outcome and AC50 results from PubChem BioAssay (EPA / NIEHS).

Records with an inconclusive call do not appear. Calls of active or inactive are those of the source. The calls were made as follows, unless noted: active = hit-call score of the fitted dose curve at least 0.9, where 1 is the maximum; inactive = score below 0.9.

Tested on in one test: not listed separately
As to the kind of experiment: CCTE_Deisenroth_H295R-HTRF_384WELL_ESTRADIOL: CCTE's H295R-HTRF Assay Evaluation of Estradiol Concentration, Deisenroth Lab (AID 2284361). To be noted: actives raise or lower the signal. In a few lines:
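H295R cells exposed 48 h to chemicals at 0.001 - 100 uM final (nine points, triplicate); estradiol in conditioned medium measured by HTRF immunoassay, fitted bidirectionally versus DMSO. Viability by CellTiter-Glo on same plates.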
In general terms: TR-FRET usually uses a lanthanide donor and a delayed reading to cut background.
For the compound `CC(=O)S[C@@H]1CC2=CC(=O)CC[C@]2(C)[C@H]2CC[C@@]3(C)[C@@H](CC[C@@]34CCC(=O)O4)[C@H]12`, the compound was called inactive.
What is called AC50 is the midpoint of the concentration-response curve, whichever way the signal moves. As to `CC(C)(c1ccc(O)cc1)c1ccc(O)cc1`, the AC50 is 37 µM (active).
With `CCCCOCCOCCOCc1cc2c(cc1CCC)OCO2`, the result was inactive.
Turning to `C=CCOC(Cn1ccnc1)c1ccc(Cl)cc1Cl` (stereo not given), the half-maximal activity concentration (AC50) was 0.447 µM (active).

Tested on in a further test: not listed separately
In words: CCTE_Deisenroth_H295R-HTRF_384WELL_TESTOSTERONE: CCTE's H295R-HTRF Assay Evaluation of Testosterone Concentration, Deisenroth Lab (AID 2284373). To be noted: actives raise or lower the signal. In a few lines:
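Secreted testosterone was quantified by HTRF immunoassay of medium from human adrenocortical H295R cells after 48 h chemical exposure at 0.001–100 uM final. Gain or loss was fitted against DMSO. ATP-based viability was read on matched wells, five experimental replicates.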
For `CC(=O)S[C@@H]1CC2=CC(=O)CC[C@]2(C)[C@H]2CC[C@@]3(C)[C@@H](CC[C@@]34CCC(=O)O4)[C@H]12`, the AC50 is 1.28 µM (active).
`CC(C)(c1ccc(O)cc1)c1ccc(O)cc1`: the AC50 is 0.804 µM (active).
As to `CCCCOCCOCCOCc1cc2c(cc1CCC)OCO2`, the compound was called inactive.
Take `C=CCOC(Cn1ccnc1)c1ccc(Cl)cc1Cl` (stereo not given): the AC50 is 1.87 µM (active).

Tested on in the next test: not listed separately
As to the kind of experiment: CCTE_Deisenroth_H295R-HTRF_384WELL_CTOX: Cytotoxicity Assessment in CCTE's H295R-HTRF Assay, Deisenroth Lab (AID 2284380; active = hit-call score of the fitted dose curve at least 0.9, where 1 is the maximum).
Conditions: not given
In a few lines: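 H295R adrenocortical carcinoma cells plated 24 h, then exposed 48 h to nine-point series 0.001–100 uM final, triplicate, n=5. ATP measured by CellTiter-Glo 2.0 luminescence on same plates after medium collection; loss versus DMSO.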
With `CC(=O)S[C@@H]1CC2=CC(=O)CC[C@]2(C)[C@H]2CC[C@@]3(C)[C@@H](CC[C@@]34CCC(=O)O4)[C@H]12`, the call was inactive.
As for `CC(C)(c1ccc(O)cc1)c1ccc(O)cc1`, the half-maximal activity concentration (AC50) was 15 µM (active).
Take `CCCCOCCOCCOCc1cc2c(cc1CCC)OCO2`: the call was inactive.
As to `C=CCOC(Cn1ccnc1)c1ccc(Cl)cc1Cl` (stereo not given), the AC50 was 84.6 µM (active).

In a further test the test system is SRY-box transcription factor 17 (SOX17) Protein Expression, Deisenroth Lab, SOX17 (gene 64321). In words: CCTE_Deisenroth_DEVTOX-GLR_Endo_SOX17: CCTE's DevTox GLR-Endo Assay Evaluation of SRY-box transcription factor 17 (SOX17) Protein Expression, Deisenroth Lab (AID 2284413).
Conditions: not given
In a few lines: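 Endpoint: % change in SOX17+ fraction (SOX17+ cells / cell count) vs 0.2% DMSO solvent control. RUES2-GLR reporter cells, 48 h endoderm differentiation, two doses at 24 h intervals, high-content fluorescence imaging, 5 fields/well.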
As to `CC(C)(c1ccc(O)cc1)c1ccc(O)cc1`, the half-maximal activity concentration (AC50) was 50.8 µM (active).
For the compound `OB(O)O`, the outcome was inactive.
With `CCCCC(CC)COC(=O)c1ccccc1C(=O)O` (stereo not given), the half-maximal activity concentration (AC50) was 100 µM (active).

In a further test the test system is Brachyury (BRA) Protein Expression, TBXT (gene 6862). In words: CCTE_Deisenroth_DEVTOX-GLR_Endo_BRA: CCTE's DevTox GLR-Endo Assay Evaluation of Brachyury (BRA) Protein Expression, Deisenroth Lab (AID 2284417).
Conditions: not given
In a few lines:
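Read-out: BRA+ cell count divided by total cell count by high-content imaging (5 fields per well), expressed relative to 0.2% DMSO solvent control. RUES2-GLR cells dosed twice over a 48 h differentiation; concentrations 1 nM - 200 uM.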
On to `CC(C)(c1ccc(O)cc1)c1ccc(O)cc1`, for which the AC50 is 83.8 µM (active).
Turning to `OB(O)O`, the AC50 is 30.5 µM (active).
Same read-out and setting: for `CCCCC(CC)COC(=O)c1ccccc1C(=O)O` (stereo not given) the value was 160 µM (active).

Tested on in a further test: not listed separately
In words: CCTE_Deisenroth_DEVTOX-GLR_Endo_CellCount: Viability Assessment in CCTE's DevTox GLR-Endo Assay, Deisenroth Lab (AID 2284420).
Conditions: not given
In a few lines:
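Percent change in nuclear-stain cell counts versus 0.2% DMSO, from high-content imaging over 5 fields per well. Over a 48 h endoderm differentiation, RUES2-GLR cells received two doses 24 h apart across a 1 nM–200 uM series, with n=4.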
For `CC(C)(c1ccc(O)cc1)c1ccc(O)cc1`, the AC50 is 35.5 µM (active).
Regarding `OB(O)O`, the compound was classed as inactive.
As for `CCCCC(CC)COC(=O)c1ccccc1C(=O)O` (stereo not given), the AC50 was 109 µM (active).

The test system of the next test is SRY-box transcription factor 17 (SOX17) Protein Expression, Deisenroth Lab, SOX17 (gene 64321). In words: CCTE_Deisenroth_DEVTOX-GLR_Pluri_SOX17: CCTE's DevTox GLR-Pluri Assay Evaluation of SRY-box transcription factor 17 (SOX17) Protein Expression, Deisenroth Lab (AID 2284427; active = hit-call score of the fitted dose curve at least 0.9, where 1 is the maximum).
Conditions: not given
Here is the method: CCTE_Deisenroth_DEVTOX-GLR_Pluri assay is a cell-based, multiplex-readout assay that uses RUES2-GLR, a human pluripotent cell line, with measurements taken at 48 hours after chemical dosing in a 384-well microplateCCTE_Deisenroth_DEVTOX-GLR_Pluri_SOX17 is 1 of 4 assay components calculated from the CCTE_Deisenroth_DEVTOX-GLR_Pluri assay and it measures an the percentage of cells in an endoderm state. Using a type of inducible fluorescent protein reporter, gain-of-signal activity can be used to understand changes in gene expression with fluorescent microscopy. The percentage of SOX17+ cells are determined by calculating the number of SOX17+ cells divided by the cell count. To generalize the intended target to other relatable targets, this assay component is annotated to the transcription factor intended target family, where the subfamily is SRY-related HMG-box.Data from the assay component CCTE_Deisenroth_DEVTOX-GLR_Pluri_SOX17 was analyzed as 1 assay endpoint. The endpoint is the percent SOX17+ cell population minus the 0.2% DMSO control in the CCTE_Deisenroth_DEVTOX-GLR_Pluri assay. This assay endpoint can be referred to as a secondary readout since this assay has produced multiple assay endpoints where this one serves as a measure of endoderm differentiation.
(§1) All assay protocols are aligned to the DevTox GLR-Endo assay workflow. Cells are seeded into 384-well microplates for 24 hours prior to initiating differentiation in defined media for a total duration of 48 hours. A total of two chemical exposures are administered in 24-hour intervals during the 48-hour differentiation period. At the assay termination point, cells are fixed and stained with a fluorescent dye demarcating the nucleus. High-content imaging is used to acquire brightfield and fluorescent channel images across 5 fields per well. Cell identification and mean biomarker fluorescence intensities are calculated with image analysis software to determine the total cell counts for viability assessment and the biomarker expression frequency for each lineage-dependent assay. […]
As for `CC(C)(c1ccc(O)cc1)c1ccc(O)cc1`, the AC50 was 29.3 µM (active).
`OB(O)O`: the compound was called inactive.
For the compound `CCCCC(CC)COC(=O)c1ccccc1C(=O)O` (stereo not given), the AC50 was 100 µM (active).

A further test relates to SRY-box transcription factor 2 (SOX2) Protein Expression, Deisenroth Lab, SOX2 (gene 6657). As to the kind of experiment: CCTE_Deisenroth_DEVTOX-GLR_Pluri_SOX2: CCTE's DevTox GLR-Pluri Assay Evaluation of SRY-box transcription factor 2 (SOX2) Protein Expression, Deisenroth Lab (AID 2284428).
Conditions: not given
In a few lines:
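Percent SOX2+ cells (SOX2+ count per total cells, fluorescent imaging) in RUES2-GLR human pluripotent line, expressed relative to 0.2% DMSO. Compounds dosed twice at 24 h intervals during 48 h, 1 nM - 200 uM, 10 concentrations.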
With `CC(C)(c1ccc(O)cc1)c1ccc(O)cc1`, the AC50 was 38.9 µM (active).
Regarding `OB(O)O`, the compound was called inactive.
`CCCCC(CC)COC(=O)c1ccccc1C(=O)O` (stereo not given): the AC50 is 100 µM (active).

The test system of another test is Brachyury (BRA) Protein Expression, Deisenroth Lab, TBXT (gene 6862). As to the kind of experiment: CCTE_Deisenroth_DEVTOX-GLR_Pluri_BRA: CCTE's DevTox GLR-Pluri Assay Evaluation of Brachyury (BRA) Protein Expression, Deisenroth Lab (AID 2284429; active = hit-call score of the fitted dose curve at least 0.9, where 1 is the maximum).
Conditions: not given
Here is the method:
CCTE_Deisenroth_DEVTOX-GLR_Pluri assay is a cell-based, multiplex-readout assay that uses RUES2-GLR, a human pluripotent cell line, with measurements taken at 48 hours after chemical dosing in a 384-well microplateCCTE_Deisenroth_DEVTOX-GLR_Pluri_BRA is 1 of 4 assay components calculated from the CCTE_Deisenroth_DEVTOX-GLR_Pluri assay and it measures an the percentage of cells in an mesoderm state. Using a type of inducible fluorescent protein reporter, gain-of-signal activity can be used to understand changes in gene expression with fluorescent microscopy. The percentage of BRA+ cells are determined by calculating the number of BRA+ cells divided by the cell count. To generalize the intended target to other relatable targets, this assay component is annotated to the transcription factor intended target family, where the subfamily is T-box protein.Data from the assay component CCTE_Deisenroth_DEVTOX-GLR_Pluri_BRA was analyzed as 1 assay endpoint. The endpoint is the percent BRA+ cell population minus the 0.2% DMSO control in the CCTE_Deisenroth_DEVTOX-GLR_Pluri assay. Furthermore, this assay endpoint can be referred to as a secondary readout, because this assay has produced multiple assay endpoints where this one serves as a measure of mesoderm differentiation.
as §1
For `CC(C)(c1ccc(O)cc1)c1ccc(O)cc1`, the AC50 was 38.4 µM (active).
Regarding `OB(O)O`, the result was inactive.
As to `CCCCC(CC)COC(=O)c1ccccc1C(=O)O` (stereo not given), the AC50 was 70.4 µM (active).
